Drawing on PubChem BioAssay (NCI), this text covers growth for 13 molecules.

This is part of a sample that, as a whole, favours compounds with a hit. Of some 83,000 tested, about 20% had one in any assay.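 Interpretation: 100, growth as untreated; towards 0, rising growth inhibition; 0, no net growth; 0 to -100, cell death. Compounds scoring below 10 were considered active.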 A number with no mark means an inactive call. Calls of active or inactive are those of the source.

The experiment has as its system UO-31 renal. The experiment in a line: NCI-60 one-dose screen, 48 h (100 = growth as untreated, 0 = no growth, -100 = all killed). The following applies: 10 µM unless noted.
On to `O=C(O)C(O)C(O)C(=O)O.[NH-]C1CCCCC1[NH-].[Pt+2]` (stereo not drawn), for which the growth is 97.9%.

Turning to `Cc1ccc(Nc2c(C(N)=O)cnc3ccc(-c4csc(N)n4)cc23)cc1`, the growth is 88.7%.

`Cl/C(=N\Nc1ccccc1)c1ccccc1`: the growth was 72.8%.

With `COc1cc(-c2c3sc(=O)[nH]c3nc3c2c(=O)[nH]n3C(C)C)cc2c1OCO2`, the growth was 96.8%.

`CC(C)(C)n1cc(-c2ccnc(NCCNS(=O)(=O)c3ccccc3)c2)c(-c2cccc(O)c2)n1`: the growth was 61.3%.

In the case of `COC(=O)C12C3C(=O)N(c4ccc(OC)cc4)C(=O)C3C(c3cn(-c4ccccc4)nc3C)N1[C@H](c1cn(-c3ccccc3)nc1C)[C@@H]1C(=O)N(c3ccc(OC)cc3)C(=O)[C@@H]12` (stereo partly drawn), the growth is 97.1%.

Take `CC/C(Cc1ccccc1)=C(/c1ccc(O)cc1)c1ccc(OCCN2CCCC2)cc1`: the growth was -79.8% (active).

Regarding `O=C(NC(Cc1ccccc1)C(=O)CCl)OCc1ccccc1` (stereo not drawn), the growth was 59.6%.

For `CCCCCC(=O)N(CCCC)CCCC`, the growth is 78.5%.

Consider `COc1cccc(/C=C2/C(=O)N(Cc3ccco3)SC2=S)c1OC`, for which the growth is 93.4%.

On to `COc1ccc(-c2cc(/C=C3\C(=O)Nc4ccc(Cl)cc43)[nH]n2)cc1`, for which the growth was 64.4%.

As for `CCOC(=O)C(C#N)C1CCCCC1` (stereo not drawn), the growth is 91.1%.

As for `CC(C)[C@H]1COC(=O)N1[C@@H]1C(=O)N([C@@H](CCC(=O)N2CCN(C3CCCC3)CC2)C(=O)N[C@@H]2CCCc3ccccc32)[C@@H]1/C=C/c1cccc(Br)c1`, the growth was 31%.
